Data reported in PubChem BioAssay (NCATS).
“And” between values parts separate entries of the source, which are not always exact repeats. Equal entries are not always repeated. Inconclusive results are not listed. Where a call stands in place of a potency, no number is given. The source made the active and inactive calls. Unless noted, calls follow the shape of the full dose curve.

Assays:
[1] = qHTS Assay for Lipid Storage Modulators (AID 1519); details: Drosophila S3 cells, BODIPY lipid droplet/cell ratio, laser cytometry, cells loaded with oleic acid
Summary of the method: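 Cells seeded at 5,000 per well were treated with compounds over a concentration series and loaded with oleic acid (400 uM, as added). Lipid droplet fluorescence (488 nm excitation, 500-530 nm channel) was read by laser-scanning cytometry and normalized to 20 uM Triacsin C.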

[2] = Validation screen for inhibitors of Lassa infection (AID 463096)
[3] = Inducers of the Endoplasmic Reticulum Stress Response (ERSR) in human glioma: Validation (AID 504836; active = well fitted curve in the direction sought with a large enough effect)
Summary of the method: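 Stably transfected U87-MG glioma cells carrying a GRP78-based luciferase sensor; 16 h compound incubation. Luminescence end-point read 10 min after Bright-Glo addition at room temperature.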

[4] = qHTS for Inhibitors of the Functional Ribonucleoprotein Complex (vRNP) of Lassa (LASV) Arenavirus: LASV Primary Screen - GLuc reporter signal (AID 1347082; calls by dose curve; tested in HEK293 reporter line; also: nearly all actives have a fitted effect of over 60% in size)
[5] = qHTS for Inhibitors of the Functional Ribonucleoprotein Complex (vRNP) of Lymphocytic Choriomeningitis Arenaviruses (LCMV): Viability assay - alamar blue signal for LCMV Primary Screen (AID 1347085; calls by dose curve; tested in HEK293 reporter line; also: nearly all actives have a fitted effect of over 80% in size; also: potency is read from the fitted curve at half-maximal effect)
[6] = target: Nucleoprotein (Lymphocytic choriomeningitis virus (strain Armstrong)) (UniProt P09992); test: qHTS for Inhibitors of the Functional Ribonucleoprotein Complex (vRNP) of Lymphocytic Choriomeningitis Arenaviruses (LCMV): LCMV Primary Screen - GLuc reporter signal (AID 1347086); also: nearly all actives have a fitted effect of over 70% in size
[7] = Primary qHTS to identify inhibitors of SARS-CoV-2 cell entry (AID 1645846); details: activity change, negative = inhibition: at 57.1 µM (top of the series) unless noted; also: nearly all actives have a fitted effect of over 45% in size; also: potency is read from the fitted curve at half-maximal effect
Summary of the method: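 HEK293-ACE2 (Expi293F, stable hACE2), 1500 cells/well, o/n 37C; cpd 23 nL pin, 1 h; MLV-PP w/ SARS-CoV-2-S (Wuhan-Hu-1, Δ19 C-term); 48 h 37C; Bright-Glo luminescence; normalized vs S-PP and bald PP.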

[8] = Confirmatory qHTS for VERO E6 Cytotoxicity Assay: Counterscreen for SARS-CoV-2 CPE Assay (AID 1508605); also: nearly all actives have a fitted effect of over 60% in size; also: potency is read from the fitted curve at half-maximal effect
[9] = Cytotoxicity counterscreen for inhibitors of SARS-CoV-2 cell entry (AID 1645845); also: nearly all actives have a fitted effect of over 50% in size
Summary of the method: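 Counterscreen run in the same HEK293-ACE2 line as the pseudotyped-particle entry assay, without particles. Viability after 48 h at 37 C was read as ATP luminescence, scaled between cell-containing and cell-free wells.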

[10] = Confirmatory qHTS to identify inhibitors of SARS-CoV-2 cell entry (AID 1645844); also: nearly all actives have a fitted effect of over 45% in size
Summary of the method: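 HEK293-ACE2, overnight seeding; cpd 1 h, 37C/5% CO2; + SARS-CoV-2-S MLV PP (Wuhan-Hu-1, ΔC19); 48 h; Bright-Glo luminescence. Data normalised to S PP and bald PP wells.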

[11] = VSVG counterscreen qHTS to identify inhibitors of SARS-CoV-2 cell entry (AID 1645847); also: nearly all actives have a fitted effect of over 65% in size
Summary of the method: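 Expi293F/hACE2 cells, overnight plating; cpd 1 h, 37C/5% CO2; + VSV-G PP (MLV pseudotyping), 48 h; supernatant removed, Bright-Glo luciferase read. Norm: VSV-G PP and bald PP wells.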

[12] = Primary qHTS for Huh7 cytotoxicity: counterscreen for inhibitors of MERS-S pseudotyped particle cell entry (AID 1479147); details: outcome: dose series up to 57.1 µM unless noted
[13] = Primary qHTS for inhibitors of MERS-S pseudo-typed particle cell entry (AID 1479149); also: nearly all actives have a fitted effect of over 60% in size
[14] = Primary qHTS for Vero E6 cytotoxicity: counterscreen for inhibitors of SARS-S pseudo-typed particle cell entry (AID 1479150); details: outcome: dose series up to 57.1 µM unless noted

Sequence of Nucleoprotein (Lymphocytic choriomeningitis virus (strain Armstrong)) (P09992 whole entry, looked up): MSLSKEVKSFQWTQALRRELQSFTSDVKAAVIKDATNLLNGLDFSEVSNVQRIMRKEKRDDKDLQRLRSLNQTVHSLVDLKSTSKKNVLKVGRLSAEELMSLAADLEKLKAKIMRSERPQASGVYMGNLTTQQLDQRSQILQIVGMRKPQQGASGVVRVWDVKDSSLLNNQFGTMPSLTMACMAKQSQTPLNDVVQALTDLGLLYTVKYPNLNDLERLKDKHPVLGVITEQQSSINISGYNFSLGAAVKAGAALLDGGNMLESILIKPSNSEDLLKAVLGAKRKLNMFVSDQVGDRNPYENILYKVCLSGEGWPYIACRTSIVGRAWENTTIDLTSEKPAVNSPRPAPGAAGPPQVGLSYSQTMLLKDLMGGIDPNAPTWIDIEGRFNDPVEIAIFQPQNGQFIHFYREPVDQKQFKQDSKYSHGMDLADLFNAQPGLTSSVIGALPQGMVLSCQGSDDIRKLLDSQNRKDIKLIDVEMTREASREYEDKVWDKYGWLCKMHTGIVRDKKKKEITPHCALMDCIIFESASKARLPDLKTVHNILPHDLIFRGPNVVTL

With `O=C1OC(=O)C2C3CCC(O3)C12` (stereo not given) the activity change, negative = inhibition ([1]; at 57.5 µM (top of the series)) was 0.66% (inactive) and -7.44% (inactive), the max response ([1]; measured here: cell count channel max response) was -1.46% and -29.7% and the max response ([1]; measured here: lipid channel max response) was 1.23% and -36.1%. For the same compound, the Potency [2] was “inactive”, the outcome [3] was “inactive” and the Potency [4] was “inactive”. The Potency [5] was 12.6 µM (active).

In the case of `CN(C)CC[C@H](CSc1ccccc1)Nc1ccc(S(=O)(=O)NC(=O)c2ccc(N3CCN(Cc4ccccc4-c4ccc(Cl)cc4)CC3)cc2)cc1[N+](=O)[O-]`, the Potency [4] is reported as “inactive”, the Potency [5] is reported as “inactive” and the Potency [6] is reported as “inactive”. It also gave an activity change, negative = inhibition [7] of 1.37%.

With `Nc1ncnc2c1c(-c1cccc(OCc3ccccc3)c1)cn2C1CC(CN2CCCC2)C1` (stereo not given) the Potency [4] was “inactive”, the Potency [5] was 27.3 µM (active) and the Potency [8] was 12.6 µM (active). The Potency [7] was 14.1 µM (active).

In the case of `CC(C)(C)NC(=O)Nc1cccc(Nc2ncc(F)c(NC(C)(C)CO)n2)c1`, the Potency [4] is reported as “inactive” and the Potency [6] is reported as “inactive”.

With `Nc1nc(NCCNc2ncc(-n3ccnc3)c(-c3ccc(Cl)cc3Cl)n2)ccc1[N+](=O)[O-]` the Potency [4] was “inactive”, the Potency [5] was 15.3 µM (active) and the Potency [9] was “inactive”. It also gave an activity change, negative = inhibition [7] of -29.7%.

In the case of `CC[C@H](C)C(=O)O[C@H]1CCC=C2C=C[C@H](C)[C@H](CC[C@@H]3C[C@@H](O)CC(=O)O3)[C@H]21`, the outcome [3] is reported as “inactive”, the Potency [4] is reported as “inactive” and the Potency [10] is reported as “inactive”. For the same compound, the Potency [9] was “inactive”, the activity change, negative = inhibition [7] was -51.5% and the Potency [11] was “inactive”.

For `COc1cc(C=CC(=O)O)ccc1O`, the Potency [4] was “inactive” and the Potency [6] was “inactive”.

With `CNC(=O)[C@H](Cc1ccccc1)NC(=O)[C@H](CC(C)C)[C@H](CSc1cccs1)C(=O)NO` the Potency [4] was “inactive”, the Potency [6] was “inactive” and the Potency [9] was “inactive”. For the same compound, the activity change, negative = inhibition [7] was -35.2%.

For `Nc1ccn([C@@H]2O[C@H](CO)[C@@H](O)[C@H]2O)c(=O)n1`, the Potency [4] was “inactive”, the Potency [6] was “inactive” and the outcome [12] was “inactive”. For the same compound, the Potency [13] was “inactive”, the outcome [14] was “inactive” and the Potency [9] was “inactive”.

With `CC1OC(OC2CC(O)C3(CO)C4C(O)CC5(C)C(C6=CC(=O)OC6)CCC5(O)C4CCC3(O)C2)C(O)C(O)C1O` (stereo not given) the Potency [4] was “inactive” and the Potency [6] was “inactive”.

For `COc1cc(C(C)C)c(Oc2cnc(NC(CO)CO)nc2N)cc1I`, the Potency [4] was “inactive”, the Potency [6] was “inactive” and the Potency [9] was “inactive”. The Potency [7] was “inactive”.

For `Cc1cc(Nc2cc(CN3CCOCC3)c3nc(C)c(Cc4ccc(Cl)cc4F)n3n2)n[nH]1`, the Potency [4] was “inactive” and the Potency [6] was “inactive”.

With `CN[C@@H](C)[C@H]1[C@H](O)C[C@@]2(C)[C@@H]3CC[C@H]4C(C)(C)[C@@H](NC)CC[C@@]45C[C@@]35CC[C@]12C` the Potency [4] was “inactive”, the Potency [6] was “inactive” and the Potency [8] was “inactive”.
